The list is not random: actives were taken first. Their share in the collection is about 5.7%.
KDM4E inh = blocks human JMJD2E demethylase activity; B2RXH2; JMJD2E catalytic domain, FDH-coupled NADH fluorescence (FDH is formaldehyde dehydrogenase); Potency, µM (top dose mostly 57.1 µM), for inactives: at the top dose activity change, negative = inhibition, hits mostly inhibitors; hit rate 1.6% among 230,000; active = well fitted inhibition curve with a large enough effect, not every such curve was filed as active; inconclusive = small, poorly fitted or top-dose-only effect, or another doubt; inactive = no such curve, though single readings can be large or run the other way;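 also: potency is read from the fitted curve at half-maximal effect; 0% = wells with enzyme and -100% = buffer wells without enzyme; nearly all actives have a fitted effect of over 50% in size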
JMJD2A Tudor = blocks the human JMJD2A Tudor domain. O75164. AlphaScreen JMJD2A-Tudor / H3K4me3 peptide binding. Potency, µM (series often up to 114 µM), inactives show at the top dose activity change, negative = inhibition, usual class: inhibitors. hit rate 4.4% among 390,000; also: potency is read from the fitted curve at half-maximal effect; % is scaled to controls: 0 for no effect and ±100 for the full control effect; nearly all actives have a fitted effect of over 50% in size
BAZ2B inh = blocks human BAZ2B; Potency, µM (top dose mostly 114 µM), inactives show at the highest dose activity change, negative = inhibition, usual class: inhibitors; Q9UIF8; AlphaScreen BAZ2B-H3K14Ac peptide displacement; hit rate 4.4% among 360,000; also: potency is read from the fitted curve at half-maximal effect; % is scaled to controls: 0 for no effect and ±100 for the full control effect; nearly all actives have a fitted effect of over 60% in size
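In this displacement format the biotinylated H3(5-23) peptide acetylated at Lys14 serves as ligand at 50 nM, with BAZ2B at 50 nM in PBS pH 7.4 containing 0.01% Tween-20. Donor and acceptor beads are 10 ug/mL final.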
L3MBTL1 inh = blocks human L3MBTL1; AlphaScreen L3MBTL1–H3K9me1 peptide binding; Potency, µM (series often up to 57.1 µM), for inactives: top-dose activity, negative = inhibition, actives largely listed as inhibitors; Q9Y468; hit rate 0.66% among 230,000; also: potency is read from the fitted curve at half-maximal effect; % is scaled to controls: 0 for no effect and ±100 for the full control effect; nearly all actives have a fitted effect of over 60% in size
Target sequence (Q9Y468 whole entry, looked up): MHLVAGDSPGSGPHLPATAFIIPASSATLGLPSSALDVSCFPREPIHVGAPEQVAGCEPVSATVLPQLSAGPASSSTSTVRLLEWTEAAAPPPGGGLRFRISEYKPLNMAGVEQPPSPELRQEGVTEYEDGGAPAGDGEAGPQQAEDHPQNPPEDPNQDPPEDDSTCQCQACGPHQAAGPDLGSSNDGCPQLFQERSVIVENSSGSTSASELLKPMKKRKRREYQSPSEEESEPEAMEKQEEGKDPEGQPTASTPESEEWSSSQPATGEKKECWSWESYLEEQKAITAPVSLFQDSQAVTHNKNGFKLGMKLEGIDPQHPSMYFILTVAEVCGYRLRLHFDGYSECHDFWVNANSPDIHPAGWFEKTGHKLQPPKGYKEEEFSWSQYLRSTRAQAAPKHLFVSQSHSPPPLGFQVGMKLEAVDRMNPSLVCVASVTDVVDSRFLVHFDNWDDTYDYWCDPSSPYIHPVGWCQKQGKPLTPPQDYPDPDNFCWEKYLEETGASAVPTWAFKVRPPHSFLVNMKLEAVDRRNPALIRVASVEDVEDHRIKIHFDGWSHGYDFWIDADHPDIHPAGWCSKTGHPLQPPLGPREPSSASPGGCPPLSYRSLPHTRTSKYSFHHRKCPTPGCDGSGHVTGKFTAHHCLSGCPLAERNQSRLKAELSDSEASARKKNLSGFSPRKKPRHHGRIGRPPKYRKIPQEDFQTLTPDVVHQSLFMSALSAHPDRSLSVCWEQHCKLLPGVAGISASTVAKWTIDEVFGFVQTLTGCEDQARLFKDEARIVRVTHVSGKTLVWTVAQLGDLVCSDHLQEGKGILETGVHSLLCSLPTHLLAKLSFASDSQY
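AlphaScreen assay: L3MBTL1 (50 nM final) was preincubated 30 min at room temperature with biotinylated H3(1-15)K9me1 peptide (75 nM final), then 30 min with library compounds; streptavidin donor and nickel chelate acceptor beads (10 ug/mL final) added, 30 min dark.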
HP1b binding inh = HP1-beta chromodomain-methylated histone interaction inhibition. P83916. hit rate 0.56% among 390,000. AlphaScreen HP1-beta / biotin-H3K9me3 peptide binding. Potency, µM (top dose mostly 114 µM), without a hit: top-dose activity change, negative = inhibition, most hits filed as inhibitors; also: potency is read from the fitted curve at half-maximal effect; nearly all actives have a fitted effect of over 70% in size
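Compound inhibition of the preformed complex between 50 nM HP1-beta and 50 nM biotinylated H3K9me3 peptide was read by AlphaScreen. Buffer was PBS pH 7.4 with 0.01% Tween-20. Incubations ran 30 min at room temperature, with 10 ug/mL donor/acceptor beads.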
PI5P4K alpha inh = blocks human PI5P4K alpha kinase activity; PI5P4Kalpha enzyme, ADP-Glo luminescence, 60 min; stronger effect = lower value; hit rate 1.2% among 330,000; max response, %; AID 652105; active = max response of -50% or lower; inconclusive = between -30% and -50%; inactive = -30% or higher; also: value at the top dose of about 77 µM; % is scaled to controls: 0 for no effect and ±100 for the full control effect
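Enzyme plus substrate dispensed, test compounds pinned in, then ATP (5 microM final) added. After 60 min at RT, ADP-Glo reagent 1 for 45 min and reagent 2 for 30 min preceded luminescence imaging.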
ADP-Glo interf = ADP-Glo luciferase interference, PI5P4K counter-screen; Potency, µM (doses to about 76.9 µM), for the others: at the top dose activity change, negative = inhibition, usual class: inhibitors; shares compounds with PI5P4K alpha inh; 1,100 tested, under 10 active; ADP-Glo detection counter-screen, luciferase luminescence, no enzyme
Active calls of the source: *; ? = inconclusive; nt = no result shown; [ ] = dose if it differs, or a comment. Unless noted, calls follow the shape of the dose curve; as a rule, active = well fitted curve in the direction sought with a large enough effect; inconclusive = small, poorly fitted or top-dose-only effect, or another doubt; inactive = no such curve, though single readings can be large; an effect the other way counts as inactive or inconclusive.

SMILES	KDM4E inh	JMJD2A Tudor	BAZ2B inh	L3MBTL1 inh	HP1b binding inh	PI5P4K alpha inh	ADP-Glo interf
COc1ccc(Cl)cc1NC(=O)Cn1c(=O)n(Cc2cccs2)c(=O)c2cccnc21	nt	-17%	1%	nt	9%	nt	nt
Cc1cc(Br)cn2c(Cc3ccsc3)c(-c3ccco3)nc12	nt	nt	nt	nt	nt	-90*	-2%
Cc1oc2c(cc(NS(=O)(=O)c3ccc(F)cc3)c3ccccc32)c1C(=O)O	nt	-35%	-32%	nt	?	?	nt
COc1cc(C(=O)Nc2scc(-c3ccc(Br)cc3)c2C(=O)O)cc(OC)c1OC	nt	-9%	?	nt	21%	-98*	2%
COc1ccccc1Cc1c(-c2ccco2)nc2c(C)cc(Br)cn12	nt	nt	nt	nt	nt	-78*	-4%
CC(C)NC(=O)c1ccc2c3n(nc2c1)-c1ccccc1CO3	?	-11%	24%	nt	21%	-52*	?
COc1ccccc1CNc1nc(NCc2ccc(C)cc2C)c2sccc2n1	nt	nt	nt	nt	nt	nt	-6%
Clc1ccc(Cl)c(OCCN2CCOCC2)c1	-2%	-5%	4%	-18%[11.4 µM]	37%	1	nt
O=C(NCCC1=CCCCC1)c1ccc2c(c1)N(Cc1cccc(Cl)c1)C(=O)c1ccccc1S2=O (centres undefined)	nt	-3%	2%	nt	4%	nt	nt
COc1ccccc1CNc1nc(NCc2cccc(OC)c2OC)c2sccc2n1	nt	nt	nt	nt	nt	nt	3%
COc1ccccc1N1CCN(C(=O)CSc2nc3ccccc3nc2Cc2ccc(F)cc2)CC1	nt	-17%	-10%	nt	15%[57 µM]	nt	nt
Cc1cccc([S+](=O)([O-])NC2CCN(C#N)CC2)c1	nt	7%	nt	nt	nt	nt	nt
Cc1ccc(CNc2ncnc3ccc(-c4ccoc4C)cc23)o1	nt	nt	nt	nt	nt	nt	0%
COC(=O)CC/C(O)=C1\C(=O)CC(C)(C)CC1=NCc1nc2ccccc2[nH]1	-2%	-5%	-11%	-15%	9%	-1	nt
Cc1cc(C)n2nc(SCC(=O)Nc3ccc(F)cc3[N+](=O)[O-])nc2n1	nt	-13%	nt	-5%	28%	1	nt
OCCCNc1cc(-c2ccnc(Nc3cccc(Cl)c3)n2)ccn1	-26%	-27%	-10%	nt	29%	-51*	5%
Cc1ccc(-c2csc(NC(=O)c3ccc(Br)cc3)c2C(=O)O)cc1	nt	-22%	-12%	nt	24%	-77*	0%
O=C(Nc1ccc(S(=O)(=O)Nc2nccs2)cc1)c1nn(-c2ccc(F)cc2)ccc1=O	nt	56µM*	25µM*	nt	-15%	-70*	-1%
Cc1cc2c(s1)c1cnn(Cc3ccc(C)c(F)c3F)c(=O)c1n2C	nt	-19%	nt	nt	nt	nt	nt
O=[N+]([O-])CC1(n2nc3ccccc3n2)CCCCC1	nt	6%	-2%	10%	39%	-5	nt
CC(=O)Nc1ccc(NC(=S)Nc2ccc(Br)cc2)cc1	-9%	-27%	-13%	-6%	-17%	-75*	-3%
CCCC1CC(=O)OC1(C)C(=O)CSc1n[nH]c(-c2ccccc2)n1 (centres undefined)	2%	nt	-27%	nt	nt	nt	nt
O=C1Nc2ccc(S(=O)(=O)NCc3ccccn3)c3cccc1c23	?	?	-23%	nt	?	-60*	-8%
CC1(OC(=O)CCc2ccccc2)C(=O)C=C2C=C(c3ccc(C#N)cc3)N(Cc3ccco3)C=C2C1=O (centres undefined)	?	?	-35%	nt	-19%	-53*	3%
Clc1ncc(CN2CCN(c3ccccc3)CC2)s1	-15%	-10%	-39%	-2%[11.4 µM]	24%	-9	nt
SMILES	KDM4E inh	JMJD2A Tudor	BAZ2B inh	L3MBTL1 inh	HP1b binding inh	PI5P4K alpha inh	ADP-Glo interf
COc1ccc(CCC(=O)N2CCCC(Nc3ccc(OC)cc3)C2)cc1 (centres undefined)	nt	-28%	?	nt	-11%	3	nt
O=C(Nc1cccc2cccnc12)c1ccccc1Br	nt	41%	nt	nt	139%	2	nt
COc1ccccc1NC(=O)Nc1nc(CC(=O)Nc2cccc(F)c2)cs1	nt	-34%	-35%	0%	3%	5	nt
CC1(C)CC2(CC(C)(C(=O)CSc3nc4ccccc4s3)OC2=O)C(=O)O1 (centres undefined)	-9%	-16%	-9%	0%	22%	nt	nt
CCCCC(=O)NC(c1ccccc1Cl)c1ccc2cccnc2c1O (centres undefined)	nt	-14%	9%	3%	52%	-5	nt
Cc1ccc(-n2c(=S)[nH]c3sc4c(c3c2=O)CCC4)cc1	2%	-34%	-20%	-5%	10%	-55*	0%
CC(=O)Nc1ccc(S(=O)(=O)NC2(C(F)(F)F)C(=O)Nc3c2c(=O)[nH]c(=O)n3-c2cccc(Cl)c2)cc1 (centres undefined)	nt	-10%	?	nt	21%	nt	nt
COc1ccccc1NC(=O)Nc1nc(CC(=O)Nc2cc(F)ccc2F)cs1	nt	-34%	-37%	-9%	-17%	-52*	3%
CCc1cccc(CC)c1NC(=O)Cn1nnc2sc3c(c2c1=O)CCCC3	nt	-12%	-1%	nt	33%	nt	nt
Cc1ccc(NC(=O)c2cc(NC(=O)c3ccccc3C(=O)O)ccc2N2CCCCC2)cc1	-2%	-22%	?	?	14%	-52*	-3%
COc1ccc2c(c1)C(=O)[C@H](OC(=O)NS(=O)(=O)c1ccc(C)cc1)[C@@H](c1ccc(OC)c(Br)c1)O2	-12%	nt	nt	nt	nt	nt	nt
COc1ccc(CCNC(=O)C2CC(c3cccc(F)c3)=NO2)cc1 (centres undefined)	8%	-20%	3%	nt	67%	?	-5%
COc1ccc(Cn2c(C)nc3c(c2=O)c2nc4ccccc4nc2n3Cc2ccco2)cc1	nt	?	nt	nt	?	-59*	1%
CCc1ccc2c(c1)C(=O)c1ccccc1C2=O	-4%	?	?	?	?	12	nt
Cc1cc(NC(=O)c2ccco2)cc(-c2nc3cc(Cl)ccc3o2)c1O	nt	-12%	-12%	nt	57%	nt	nt
CCc1cc(=O)oc2cc(C)c(CN3CCCCC3)c(O)c12	?	56µM*	20µM*	13µM*	-32%	-64*	-2%
Cc1ccccc1NC(=O)Cc1nc(COC(=O)c2ccc(NC(N)=O)cc2)cs1	nt	-8%	nt	-9%	14%	-56*	-3%
O=C(OCc1nnc(-c2ccccc2)o1)c1ccc2ccccc2n1	-5%	-6%	-7%	2%[11.4 µM]	27%	-66*	-6%
